Assay outcomes from PubChem BioAssay.
The list is not random: actives were taken first. Their share in the collection is about 10%.
PLK1 PBD block: qHTS for Inhibitors of PLK1-PDB (polo-like kinase 1 - polo-box domain): Primary Screen | actives 2.8% (n = 360,000) | Serine/threonine-protein kinase PLK1 (Homo sapiens), P53350 | Plk1 PBD binding of FITC phosphopeptide, fluorescence polarization | Potency, µM, usual class: inhibitors; also: series mostly up to about 57 µM; nearly all actives have a fitted effect of over 65% in size
VDR inh: Inhibitors of the vitamin D receptor (VDR): qHTS; Vitamin D3 receptor (Homo sapiens), P11473; VDR-SRC2-3 peptide fluorescence polarization, 2 h; Potency, µM, actives largely listed as inhibitors; actives 0.93% (n = 400,000); AID 504847, 2011
Target sequence (P11473 whole entry, looked up): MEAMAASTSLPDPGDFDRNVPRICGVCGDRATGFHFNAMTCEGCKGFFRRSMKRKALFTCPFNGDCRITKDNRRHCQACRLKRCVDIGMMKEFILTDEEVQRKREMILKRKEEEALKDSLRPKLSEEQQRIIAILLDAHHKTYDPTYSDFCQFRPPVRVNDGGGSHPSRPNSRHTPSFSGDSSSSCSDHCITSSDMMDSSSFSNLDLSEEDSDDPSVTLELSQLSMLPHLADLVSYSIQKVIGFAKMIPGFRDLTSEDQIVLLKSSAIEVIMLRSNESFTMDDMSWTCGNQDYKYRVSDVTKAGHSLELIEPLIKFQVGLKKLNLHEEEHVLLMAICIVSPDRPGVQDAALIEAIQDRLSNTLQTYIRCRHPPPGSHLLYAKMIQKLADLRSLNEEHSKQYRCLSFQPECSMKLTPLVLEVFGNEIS
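Compounds are added to VDR with labelled SRC2-3 coactivator peptide and held 2 h at room temperature. Inhibition of the VDR–peptide interaction is then read as a change in fluorescence polarization.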
MmCpn inh: Inhibitors of TCP-1 ring complex (TRiC) of Methanococcus maripaludis (MmCpn): qHTS | AID 504842, 2011 | Potency, µM (top dose mostly 76.9 µM), actives largely listed as inhibitors | Chaperonin Mm-Cpn (Methanococcus maripaludis) | actives 0.031% (n = 330,000) | purified Mm-Cpn ATPase, ADP Transcreener TR-FRET; also: nearly all actives have a fitted effect of over 80% in size
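Reaction buffer contained 30 mM Tris pH 7.4, 100 mM KCl, 5 mM MgCl2 and 1 mM DTT. Mm-CPN (25 nM final) hydrolysed 10 uM ATP over 30 min at 37°C; ADP was read by HTRF.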
Sfp PPTase inh: qHTS Assay for Inhibitors of Bacillus subtilis Sfp phosphopantetheinyl transferase (PPTase); Biochemical Sfp PPTase activity, qHTS; Potency, µM, actives largely listed as inhibitors; actives 3.5% (n = 310,000); AID 1490, 2009;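 also: the enzyme is Sfp with the accession as filed and its product quenches rhodamine fluorescence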
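Fluorescence-quenching assay with 15 nM Sfp, 5 uM rhodamine-CoA and 12.5 uM BHQ-2-labelled ybbR peptide in pH 7.6 Hepes/MgCl2 buffer. Enzyme was pre-incubated with compound for 15 min at room temperature. Rate was taken from the 30-min fluorescence change (525/598 nm).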
CCT chaperon mod: High-Throughput Screening for Modulators of Cytosolic Chaperonin Activity | activity change, % (no concentration beside the values), hits read low | purified chaperonin ATPase assay, HTRF ADP detection, 30 min | actives 0.3% (n = 360,000); in the data active = activity change below about -30%
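ATPase activity: ADP formed was measured by HTRF Transcreener (665/615 nm ratio) after 30 min at 37 deg C with 10 uM ATP. Compounds screened at one 76 uM concentration against 40 or 20 nM TRiC in Tris pH 7.4/KCl/MgCl2/DTT buffer.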
G9a block: qHTS Assay for Inhibitors of Histone Lysine Methyltransferase G9a; AID 504332, 2011; G9a H3K9 monomethylation, AlphaScreen, 2 h; Potency, µM (highest dose often 102 µM), most hits filed as inhibitors; actives 8.8% (n = 350,000); also: nearly all actives have a fitted effect of over 75% in size
Target sequence (Q96KQ7 913-1193 limits assumed): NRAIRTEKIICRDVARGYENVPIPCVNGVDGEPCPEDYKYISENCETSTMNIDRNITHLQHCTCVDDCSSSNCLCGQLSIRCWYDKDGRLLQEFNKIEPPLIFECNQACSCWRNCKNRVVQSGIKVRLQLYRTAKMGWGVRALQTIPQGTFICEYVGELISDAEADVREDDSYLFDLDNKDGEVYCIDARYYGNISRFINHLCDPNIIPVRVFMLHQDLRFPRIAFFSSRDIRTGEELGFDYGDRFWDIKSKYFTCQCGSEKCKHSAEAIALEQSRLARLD
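Step 1: enzyme (final 20 nM) with compound, 15 min RT. Step 2: substrate peptide 500 nM and SAM 20 uM, 2 h RT. Step 3: anti-H3K9me1 antibody and AlphaScreen beads, 10 min, then plate read.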
Of the large screens only hits and unclear results are named; the others gave an inactive call; ! = not confirmed by another sample. Unless noted, calls follow the shape of the dose curve; as a rule, active = well fitted curve in the direction sought with a large enough effect; inconclusive = small, poorly fitted or top-dose-only effect, or another doubt; inactive = no such curve, though single readings can be large; an effect the other way counts as inactive or inconclusive.

CCC(=O)O[C@@H](OP(=O)(CCCCc1ccccc1)CC(=O)N1C[C@H](C2CCCCC2)C[C@H]1C(=O)O)C(C)C (some centres not stated)	none (no result: PLK1 PBD block, MmCpn inh, CCT chaperon mod)
CCOc1cc(CNc2ccc(O)cc2)cc(Br)c1OCc1ccccc1	G9a block inconclusive (no result: PLK1 PBD block, MmCpn inh, Sfp PPTase inh, CCT chaperon mod)
O=C(O)Cc1cn(-c2ccccc2)nc1-c1ccccc1	none
O=C(NC1CCSc2ccccc21)c1ccc(F)c(S(=O)(=O)N2CCOCC2)c1 (configuration not stated)	Sfp PPTase inh 50.1µM (no result: G9a block)
Cc1cc(C)cc(NC(=O)N2CCC(CN3CCc4ccccc4C3)CC2)c1	none (no result: PLK1 PBD block, MmCpn inh, Sfp PPTase inh, CCT chaperon mod)
Cc1nnc(N/N=C/c2ccc(-c3ccc(Br)cc3)o2)n1N	Sfp PPTase inh 56.2µM
COc1cccc(CNc2ccccc2O)c1OCc1ccccc1F	Sfp PPTase inh 50.1µM, G9a block 35.5µM
Cc1ccc(NC(=O)CN2C(=O)S/C(=C\c3ccc(-c4cccc(C(=O)O)c4C)o3)C2=O)cc1	Sfp PPTase inh inconclusive, G9a block 11µM (no result: PLK1 PBD block, VDR inh, CCT chaperon mod)
Cc1ccc(NS(=O)(=O)c2ccc(NC(=O)c3ccc(-c4ccccc4)cc3)cc2)c(C)c1	PLK1 PBD block 23.8µM (no result: MmCpn inh, Sfp PPTase inh, G9a block)
CCNc1ncc2nc(C)c(=O)n(C)c2n1	none (no result: PLK1 PBD block, MmCpn inh, CCT chaperon mod)
O=C(COC(=O)CNS(=O)(=O)/C=C/c1ccccc1)Nc1cccc2ccccc12	G9a block 50.1µM
CCCCn1c(N)c(N(CCC(C)C)C(=O)C2CC(=O)N(c3ccc4c(c3)OCCO4)C2)c(=O)[nH]c1=O (configuration not stated)	PLK1 PBD block 12µM, G9a block inconclusive
CC(=O)c1ccc(NC(=O)C2CCN(S(=O)(=O)c3cccc4cccnc34)CC2)cc1	G9a block 50µM
CC(NC(=O)c1ccc2c(c1)CCN2S(=O)(=O)c1ccccc1)c1ccccc1 (configuration not stated)	none (no result: PLK1 PBD block, MmCpn inh, Sfp PPTase inh, CCT chaperon mod)
COc1cccc(NC(=O)C2CCN(S(=O)(=O)c3cccc4nonc34)CC2)c1	none (no result: PLK1 PBD block, MmCpn inh, Sfp PPTase inh, CCT chaperon mod)
CCN(CC)c1ccc(/C=N/Nc2ccc(C)cc2)c(O)c1	PLK1 PBD block inconclusive, Sfp PPTase inh 39.8µM, G9a block 1.78µM
Cc1cc(C)nc(SC2=CS(=O)(=O)c3ccccc32)n1	G9a block inconclusive
CCc1nc2oc3cc(OC)ccc3c(=O)c2c(=O)n1Cc1ccco1	Sfp PPTase inh 35µM, G9a block 32µM
O=[N+]([O-])c1ccc2c(c1)N([O-])C1(CCCCC1)[N+]2=O	PLK1 PBD block 12µM, VDR inh inconclusive, Sfp PPTase inh 7.1µM (no result: G9a block)
CN(C)CCN(C(=O)c1ccc2c(c1)OCCO2)c1nc2ccc(Cl)cc2s1	G9a block inconclusive
COC(=O)c1ccc(COc2ccc(/C=N/NC(N)=S)cc2)o1	PLK1 PBD block inconclusive, G9a block 50µM
CCc1cccc(CC)c1NC(=O)CSc1nnc(C2CC2)n1C	VDR inh 89µM
COc1cccc(OC)c1-c1nn2c(-c3ccco3)nnc2s1	G9a block 35µM
O=C(O)C/C(=C\c1cccc(NC(=O)c2ccccc2Cl)c1)c1nc2ccccc2s1	PLK1 PBD block 27µM
CCN1C(=O)/C(=C\c2ccc3c(c2)OCO3)C(C(=O)OC)=C1C	G9a block 50µM
O=C(C1CCC1)N1CCc2cc(S(=O)(=O)NCCc3ccccc3)ccc21	none (no result: PLK1 PBD block, MmCpn inh, Sfp PPTase inh, CCT chaperon mod)
COc1cc(-c2nn3c(-c4ccco4)nnc3s2)cc(OC)c1OC	none (no result: PLK1 PBD block, VDR inh, CCT chaperon mod)
Cc1nn(S(=O)(=O)c2ccc(C(C)(C)C)cc2)c(C)c1S(=O)(=O)N1CCC(C)CC1	G9a block inconclusive (no result: PLK1 PBD block, MmCpn inh, Sfp PPTase inh, CCT chaperon mod)
CC(=O)N(O)CCCCCNC(=O)CCC(=O)N(O)CCCCCNC(=O)CCC(=O)N(O)CCCCCN	PLK1 PBD block inconclusive, Sfp PPTase inh 44.7µM!
CC(=O)O[C@@]1(C(C)=O)CCC2C3CC(C)C4=CC(=O)CC[C@@]4(C)C3CC[C@]21C (some centres not stated)	VDR inh inconclusive (no result: PLK1 PBD block, MmCpn inh, CCT chaperon mod)
COc1ccc(S(=O)(=O)N2CCN(C(=O)/C=C/c3ccco3)CC2)cc1	G9a block 25µM (no result: Sfp PPTase inh)
COC(=O)/C=C1\SC(N2CCOCC2)=C(c2ccc(OC)cc2)C1=O	PLK1 PBD block 15µM, VDR inh inconclusive, G9a block 2µM
O=C(CN1CCOc2ccccc21)NCc1cccs1	G9a block inconclusive
COc1ccc(Nc2cc(C(=O)NCCCN3CCOCC3)c3ccccc3n2)c(OC)c1	none
C=CCOC(=O)N[C@@H](CCc1ccccc1)C(C(C)=O)C(C)=O	none (no result: PLK1 PBD block, MmCpn inh, CCT chaperon mod, G9a block)
CC(C)C(=O)N1CCC(Cc2ccccc2)CC1	none
COc1cc(OC)c(OC)cc1CNc1cc(C)ccc1OC	G9a block 7.9µM
O=C(O)C(=O)/C(=C\c1ccsc1)c1ccc2ccccc2n1	G9a block inconclusive
O=C(Nc1ccc(F)cc1)c1ccc(COc2ccccc2)cc1	PLK1 PBD block 27µM
O=S(=O)(c1ccc(-c2cc(C(F)(F)F)on2)s1)N1CCN(c2ccc(F)cc2)CC1	none (no result: PLK1 PBD block, MmCpn inh, Sfp PPTase inh, CCT chaperon mod)
COc1ccccc1Cn1c(=S)[nH]c2cc(C(=O)NCCCN3CCOCC3)ccc2c1=O	G9a block 35µM
O=C1c2cc(Br)ccc2N(Cc2ccc(Br)cc2)S(=O)(=O)C1c1cc(Cl)c(Cl)cc1[N+](=O)[O-] (configuration not stated)	PLK1 PBD block 21µM, MmCpn inh inconclusive (no result: Sfp PPTase inh, G9a block)
COc1ccccc1-c1cc(C(=O)Nc2c(C)nn(Cc3ccc(Cl)cc3)c2C)no1	none (no result: PLK1 PBD block, MmCpn inh, Sfp PPTase inh, CCT chaperon mod)
CCOC(=O)c1cccnc1SC(CC)C(=O)N1CCOCC1 (configuration not stated)	none
Cc1nc2ccc(S(=O)(=O)NC(CC(C)C)C(=O)N3CCN(c4ccc(F)cc4)CC3)cc2s1 (configuration not stated)	none (no result: PLK1 PBD block, MmCpn inh, Sfp PPTase inh, CCT chaperon mod)
Nc1ccn([C@@H]2O[C@H](CO)[C@@H](O)C2O)c(=O)n1 (some centres not stated)	Sfp PPTase inh 100µM!, G9a block 11µM!
CCOc1ccc(Nc2oc(/C=C/c3cccc(OC)c3)nc2C#N)cc1	none (no result: PLK1 PBD block, MmCpn inh, Sfp PPTase inh, CCT chaperon mod)
COc1cc(CNc2ccc(O)cc2)cc(Br)c1OCc1ccccc1F	VDR inh 35.5µM, Sfp PPTase inh 28.2µM, G9a block 11.2µM
N#Cc1c(Nc2ccccc2)sc(C(=O)c2ccc(F)cc2)c1N	G9a block inconclusive
Cc1ccc(-n2ncc(C(=O)Nc3ccc4c(c3)OCCO4)c2C2CCN(C(=O)OC(C)(C)C)CC2)cc1C	G9a block inconclusive (no result: PLK1 PBD block, MmCpn inh, Sfp PPTase inh, CCT chaperon mod)
CSc1cccc(NC(=O)/C=C/c2ccco2)c1	PLK1 PBD block inconclusive, Sfp PPTase inh 56.2µM, G9a block 28.2µM
COC(=O)C1=C(C)N(CCc2ccc(OC)c(OC)c2)C(=O)/C1=C\c1ccc(O)cc1	G9a block 10µM
CN(C)c1oc(-c2ccc(OCc3ccccc3)cc2)nc1C#N	G9a block 11.2µM
